In PubChem BioAssay (NCATS):
Where “and” joins values, the source holds several entries; their conditions need not be identical. Equal entries are not always repeated. Records with an inconclusive call do not appear. Some structures have more than one record in an assay (separate samples or runs), and their calls can disagree. Calls of active or inactive are those of the source. The call rests on the fitted dose curve; in most records, active means well fitted curve in the direction sought with a large enough effect; inconclusive means small, poorly fitted or top-dose-only effect, or another doubt; inactive means no such curve, though single readings can be large; an effect the other way counts as inactive or inconclusive.

Legend:
[1] = molecular target: Glutathione peroxidase 1 (Homo sapiens) (UniProt P07203); experiment: Primary qHTS Assay for Inhibitors of Recombinant Selenoprotein Glutathione Peroxidase 1 (GPX1) (AID 1845191); further: nearly all actives have a fitted effect of over 65% in size
Chain of Glutathione peroxidase 1 (Homo sapiens) (P07203 whole entry, looked up): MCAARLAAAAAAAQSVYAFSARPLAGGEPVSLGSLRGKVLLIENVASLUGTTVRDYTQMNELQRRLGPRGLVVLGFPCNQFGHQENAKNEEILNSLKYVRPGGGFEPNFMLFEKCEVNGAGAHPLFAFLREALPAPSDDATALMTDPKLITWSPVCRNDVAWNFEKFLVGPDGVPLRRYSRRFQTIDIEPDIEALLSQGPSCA
How it was run: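 GR-coupled readout: NADPH consumption tracked by fluorescence, ex 340/em 450 nm, at t=0 and after 15 min at RT. Final mix 10 nM GPX1, 1 mM GSH, 0.5 mM CHP, 0.5 mM NADPH, 100 nM GR, 0.01% BSA, following 30 min enzyme–compound preincubation.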

[2] = molecular target: Phospholipid hydroperoxide glutathione peroxidase GPX4 (Homo sapiens) (UniProt P36969); experiment: Primary qHTS Assay for Inhibitors of Recombinant Selenoprotein Glutathione Peroxidase 4 (GPX4) (AID 1845192); further: nearly all actives have a fitted effect of over 65% in size; further: potency means the concentration at half of the fitted maximal effect; on activity change, negative = inhibition: series mostly up to about 50 µM; on the % scale 0 is the no-effect control and ±100 the full control effect
Chain of Phospholipid hydroperoxide glutathione peroxidase GPX4 (Homo sapiens) (P36969 whole entry, looked up): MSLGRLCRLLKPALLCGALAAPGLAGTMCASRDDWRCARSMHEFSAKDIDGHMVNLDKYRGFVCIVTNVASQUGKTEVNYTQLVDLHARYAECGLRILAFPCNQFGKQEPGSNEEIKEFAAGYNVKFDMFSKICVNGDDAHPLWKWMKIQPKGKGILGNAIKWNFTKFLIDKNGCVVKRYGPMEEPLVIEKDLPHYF
How it was run: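 Steps: GPX4 plus compound, 30 min RT; add GR/GSH/NADPH master mix; start with cumene hydroperoxide; read 340/450 nm fluorescence at 0 and 15 min. Finals were 200 nM GPX4, 1 mM GSH, 0.5 mM CHP, 0.5 mM NADPH, 100 nM GR.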

[3] = molecular target: Luciferin 4-monooxygenase (Photinus pyralis) (UniProt P08659); experiment: Primary firefly luciferase (FLuc) qHTS assay for identification of artifact compounds. (AID 1845220); further: nearly all actives have a fitted effect of over 60% in size; further: potency means the concentration at half of the fitted maximal effect;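 on activity change, negative = inhibition: series mostly up to about 54 µM; plate controls were DMSO vehicle for no effect and no enzyme for full effect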
How it was run: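 D-luciferin and ATP (10 uM each, final) in Tris acetate buffer pH 7.6 were incubated with compounds for 15 min at room temperature. The reaction was started with 10 nM Photinus pyralis luciferase and luminescence read after 5 min. Percent inhibition was fitted to a 4-parameter Hill equation.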

[4] = Primary fluorescence-based thiol-reactive (MSTI) qHTS assay for identification of artifact compounds. (AID 1845221); further: nearly all actives have a fitted effect of over 65% in size; further: potency means the concentration at half of the fitted maximal effect;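 on activity change, negative = thiol reactive: series mostly up to about 54 µM; thiol-reactive compounds lower the probe fluorescence signal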
How it was run: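 One-hour, room-temperature, dark incubation of compound with 4 uM MSTI in PBS (pH 7.4, 2% DMSO) precedes a fluorescence read at 525 nm excitation, 598 nm emission; Hill-equation fitting yields concentration-response values.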

CN1C(=O)C(Cc2c[nH]c3ccccc23)NC1=S (stereo not given)
inactive: Potency [1] | Potency [2] | Potency [3]

COc1ccc(CCC(=O)Nc2nc3ccc(Cl)cc3s2)cc1OC
inactive: Potency [1] | Potency [2] | Potency [3] | Potency [4]

NC(=O)c1ccc(N(C(N)=O)c2c(F)cccc2F)nc1-c1ccc(F)cc1F
inactive: Potency [1] | Potency [2] | Potency [3] | Potency [4]

COc1cc2ncnc(Nc3cc(Br)c(O)c(Br)c3)c2cc1OC
inactive: Potency [1] | Potency [2] | Potency [3]
active: Potency [4] 6.7 µM

Cc1cc2c(cc1C1(c3ccc(C(=O)O)cn3)CC1)C(C)(C)CCC2(C)C
inactive: Potency [1] | Potency [2] | Potency [3] | Potency [4]

CNC(=O)c1cc(Oc2ccc(NC(=O)Nc3ccc(Cl)c(C(F)(F)F)c3)c(F)c2)ccn1
inactive: Potency [1] | Potency [2] | Potency [3] | Potency [4]

Cc1cnc(CNC(=O)c2c(=O)c3ccc(N4CCCN(C)CC4)nc3n3c2sc2ccccc23)cn1
inactive: outcome [1] inactive [at 9.52 µM] | activity change, negative = inhibition [2] -0.552% [at 9.73 µM] | activity change, negative = inhibition [3] 3.83% [at 11.6 µM] | activity change, negative = thiol reactive [4] 18.4% [at 11.5 µM]

CCCCn1c(=O)n(Cc2ccccc2F)c(=O)c2[nH]c(Cc3ccc(NC(C)=O)cc3)nc21
inactive: Potency [1] | Potency [2] | Potency [3] | Potency [4]

Nc1ccc(-c2ccc3ncc4ccc(=O)n(-c5cccc(C(F)(F)F)c5)c4c3c2)cn1
inactive: Potency [1] | Potency [2] | Potency [3] | Potency [4]

Cn1cnc(-c2cc3nccc(Oc4ccc(NC(=S)NC(=O)Cc5ccccc5)cc4F)c3s2)c1
inactive: Potency [1] | Potency [3] | Potency [4]
inactive and 7.18 µM (active): Potency [2]

O=c1[nH]nc(OCCCc2ccc(Cl)cc2)c(NCc2cccnc2)c1Br
inactive: Potency [1] | Potency [2] | Potency [3] | Potency [4]

O=C(CC12CC3CC(CC(C3)C1)C2)Nc1cccc2nc(NCCNCCO)ccc12
inactive: Potency [1] | Potency [2] | Potency [3] | Potency [4]

CCNC(=O)c1noc(-c2cc(C(C)C)c(O)cc2O)c1-c1ccc(CN2CCOCC2)cc1
inactive: Potency [1] | Potency [2] | Potency [3] | Potency [4]

COc1ccc(-c2ccc3ncc4c(c3c2)n(-c2ccc(N3CCNCC3)c(C(F)(F)F)c2)c(=O)n4C)cn1
inactive: Potency [1] | Potency [2] | Potency [3] | Potency [4]

NC1(C(=O)N[C@@H](CCO)c2ccc(Cl)cc2)CCN(c2ncnc3[nH]ccc23)CC1
inactive: Potency [1] | Potency [2] | Potency [3] | Potency [4]

COc1cc2nccc(Oc3ccc(NC(=O)Nc4cc(C)on4)c(Cl)c3)c2cc1OC
inactive: Potency [1] | Potency [2] | Potency [3] | Potency [4]

CCCCC(F)(F)[C@@]1(O)CC[C@H]2[C@H](CC(=O)[C@@H]2CCCCCCC(=O)O)O1
inactive: Potency [1] | Potency [2] | Potency [3] | Potency [4]

C[C@@H](NC(=O)c1ncnc(N)c1Cl)c1ncc(C(=O)Nc2cc(C(F)(F)F)c(Cl)cn2)s1
inactive: Potency [1] | Potency [2] | Potency [3] | Potency [4]

O=C(Nc1ccc(OC(F)(F)F)cc1)c1sccc1NCc1ccnc2ccccc12
inactive: Potency [2] | Potency [4]

Cn1c(=O)c(-c2c(Cl)cccc2Cl)cc2cnc(Nc3cccc(C(=O)O)c3)nc21
inactive: Potency [1] | Potency [2] | Potency [4]
active: Potency [3] 0.379 µM

C[C@@]1(C(=O)Nc2ccc(F)nc2)CCCN1c1nc(Nc2cc(C3CC3)[nH]n2)c2cccn2n1
inactive: Potency [3]

O=S(=O)(O)c1ccc2cc(N=Nc3cc(S(=O)(=O)O)c4cccnc4c3O)ccc2c1
active: Potency [4] 0.15 µM

COC(=O)N1CCN(Cc2cccc(NC(=O)Nc3ccc(C)nc3)c2F)CC1
inactive: Potency [1] | Potency [2] | Potency [3] | Potency [4]

Cc1cc(C(C)Nc2ccccc2)c2nc(N3CCOCC3)cc(=O)n2c1 (stereo not given)
inactive: Potency [1] | Potency [2] | Potency [4]

CC(C)(O)CC(=O)NCCn1ccc2ncnc(Nc3ccc(Oc4cccc(C(F)(F)F)c4)c(Cl)c3)c21
inactive: Potency [1] | Potency [2] | Potency [3] | Potency [4]

C=C1c2cccc(O)c2C(O)=C2C(=O)[C@@]3(O)C(O)=C(C(N)=O)C(=O)[C@@H](N(C)C)[C@@H]3[C@@H](O)[C@H]12
active: Potency [2] 11.4 µM

Cc1c(C(=O)Nc2ccc(N3C[C@@H](C)O[C@@H](C)C3)nc2)cccc1-c1ccc(OC(F)(F)F)cc1
inactive: Potency [1] | Potency [2] | Potency [3] | Potency [4]

NS(=O)(=O)c1cc(Cl)c(Cl)c(S(N)(=O)=O)c1
inactive: Potency [1] | Potency [2] | Potency [3] | Potency [4]

O[C@@H](COc1cccc2ncccc12)CN1CCN(C2c3ccccc3[C@@H]3[C@H](c4ccccc42)C3(F)F)CC1 (stereo not given in full)
inactive: Potency [1] | Potency [2] | Potency [3] | Potency [4]

CC1(C)CC(=O)c2c(C(F)(F)F)nn(-c3ccc(C(N)=O)c(NC4CCC(O)CC4)c3)c2C1 (stereo not given)
inactive: Potency [1] | Potency [2] | Potency [3] | Potency [4]

CCc1cccc(CC)c1NC(=O)N1Cc2[nH]nc(NC(=O)c3ccc(N4CCN(C)CC4)cc3)c2C1
inactive: Potency [1] | Potency [2] | Potency [3] | Potency [4]

CC1=C(C(=O)Nc2cc3cn[nH]c3cc2F)C(c2ccc(C(F)(F)F)cc2)CC(=O)N1 (stereo not given)
inactive: Potency [1] | Potency [2] | Potency [3] | Potency [4]
